Laboratory results: PubChem BioAssay (NCATS)
Several values for one entry are separate records, joined by “and”; a condition that tells them apart may be missing. Equal values may be shown once. Inconclusive results are not listed. Activity calls are given as the source filed them. Unless noted, calls come from the whole dose curve; as a rule, active = well fitted curve in the direction sought with a large enough effect; inconclusive = small, poorly fitted or top-dose-only effect, or another doubt; inactive = no such curve, though single readings can be large; an effect the other way counts as inactive or inconclusive.

What was measured:
[1] = Primary qHTS for small molecule stabilizers of the endoplasmic reticulum resident proteome: Secreted ER Calcium Modulated Protein (SERCaMP) assay (AID 1508630); note: % is set by controls: 0 for no effect and ±100 for the full control effect
Outline: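 The SH-SY5Y reporter protocol was run at 3 concentrations up to 38.3 uM (primary) or 11 concentrations (follow-up): 16 h compound, 100 nM thapsigargin for 4 h, then extracellular luciferase luminescence.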

[2] = biological target: Cytochrome P450 2D6 (Homo sapiens) (UniProt P10635); assay: Cytochrome P450 family 2 subfamily D member 6 (CYP2D6) small molecule antagonists: luciferase biochemical (cell-free) qHTS assay (AID 1645840; active = well fitted curve in the direction sought with a large enough effect in the repeat runs; an effect the other way counts as inactive or inconclusive; note: nearly all actives have a fitted effect of over 55% in size; note: potency is the fitted concentration of half-maximal effect; for activity change, negative = inhibition: % is set by controls: 0 for no effect and ±100 for the full control effect)
Outline: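 P450-Glo CYP2D6 system: proluciferin substrate converted by enzyme to luciferin, read by luminescence proportional to activity. Enzyme-substrate mix with compound 10 min at room temperature, then NADPH regeneration 1 h before detection reagent.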

[3] = biological target: Cytochrome P450 3A4 (Homo sapiens) (UniProt P08684); assay: Cytochrome P450 family 3 subfamily A member 4 (CYP3A4) small molecule antagonists: luciferase qHTS assay (AID 1645841; active = well fitted curve in the direction sought with a large enough effect in the repeat runs; an effect the other way counts as inactive or inconclusive; note: nearly all actives have a fitted effect of over 45% in size)
Outline: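 P450-Glo CYP3A4 enzyme with proluciferin substrate was preincubated with DMSO-dissolved compounds for 10 min at room temperature. NADPH regeneration solution started a 1 h reaction. Detection reagent stopped it, and luminescence was read after 20 min.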

[4] = biological target: Cytochrome P450 2C9 (Homo sapiens) (UniProt P11712); assay: Cytochrome P450 family 2 subfamily C member 9 (CYP2C9) small molecule antagonists: luciferase biochemical (cell-free) qHTS assay (AID 1645842; active = well fitted curve in the direction sought with a large enough effect in the repeat runs; an effect the other way counts as inactive or inconclusive; note: nearly all actives have a fitted effect of over 55% in size; note: potency is the fitted concentration of half-maximal effect; for activity change, negative = inhibition: % is set by controls: 0 for no effect and ±100 for the full control effect)
Outline: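 P450-Glo CYP2C9 system: proluciferin substrate with enzyme in mix containing 0.4% BSA, 10 min at room temperature, then NADPH regeneration solution added and incubated 1 h at 37C. Detection reagent stopped reaction; luminescence read after 20 min as RLU.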

[5] = Primary qHTS for inhibitors of nuclear receptor binding SET domain protein 2 (NSD2) in an isogenic RCH-ACV NSD2 p.E1099K mutant (9B) (AID 1645876); note: nearly all actives have a fitted effect of over 70% in size; note: potency is the fitted concentration of half-maximal effect
[6] = biological target: N-terminal Xaa-Pro-Lys N-methyltransferase 1 (Homo sapiens) (UniProt Q9BV86); assay: Confirmatory qHTS for Inhibitors of N-terminal methyltransferase 1 (NTMT1): MTaseGlo Assay (AID 1645874); note: nearly all actives have a fitted effect of over 65% in size; note: potency is the fitted concentration of half-maximal effect;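 for activity change, negative = inhibition: luminescence from SAH made as NTMT1 methylates SPKRIA peptide using SAM; 0% = DMSO control and -100% = no-enzyme control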
Outline: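 Room-temperature NTMT1 reaction, 30 min, with 100 uM SAM and 1 uM SPKRIA substrate; enzyme 125 nM. Read-out: MTase-Glo luminescence, normalized to no-enzyme and DMSO controls.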

[7] = biological target: Catechol O-methyltransferase (Homo sapiens) (UniProt P21964); assay: Confirmatory Screen for Target Class Profiling of Small Molecule Inhibitors of Methyltransferases (AID 1745852; calls by dose curve; note: potency is the fitted concentration of half-maximal effect; for activity change, negative = inhibition: % is set by controls: 0 for no effect and ±100 for the full control effect); settings: MTase-Glo luminescence, SAH detection, recombinant enzyme; measured here: COMT max response; stronger effect = lower value
[8] = biological target: Guanidinoacetate N-methyltransferase (Homo sapiens) (UniProt Q14353); assay: as above; settings: MTase-Glo luminescence, SAH detection, recombinant enzyme; activity change, negative = inhibition: at 57.3 µM (top of the series) unless noted
[9] = Primary qHTS for inhibitors of nuclear receptor binding SET domain protein 2 (NSD2) in an RCH-ACV wild type WT cells (2C) (AID 1645877); note: nearly all actives have a fitted effect of over 70% in size; note: potency is the fitted concentration of half-maximal effect

Cytochrome P450 2D6 (Homo sapiens), sequence (P10635 whole entry, looked up): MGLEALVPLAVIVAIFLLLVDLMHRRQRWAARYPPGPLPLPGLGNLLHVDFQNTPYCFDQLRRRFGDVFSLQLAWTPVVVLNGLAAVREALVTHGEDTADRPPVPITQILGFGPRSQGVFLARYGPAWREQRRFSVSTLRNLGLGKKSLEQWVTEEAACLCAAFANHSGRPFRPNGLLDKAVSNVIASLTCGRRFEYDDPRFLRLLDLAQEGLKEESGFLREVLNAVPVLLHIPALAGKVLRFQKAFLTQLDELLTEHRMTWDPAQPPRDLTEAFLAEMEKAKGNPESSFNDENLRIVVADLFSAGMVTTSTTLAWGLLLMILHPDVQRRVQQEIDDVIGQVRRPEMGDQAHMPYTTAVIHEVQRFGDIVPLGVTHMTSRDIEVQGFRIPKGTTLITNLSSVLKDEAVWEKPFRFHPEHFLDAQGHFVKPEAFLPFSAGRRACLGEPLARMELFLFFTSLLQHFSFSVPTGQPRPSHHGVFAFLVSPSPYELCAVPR
Catechol O-methyltransferase (Homo sapiens), sequence (P21964 whole entry, looked up): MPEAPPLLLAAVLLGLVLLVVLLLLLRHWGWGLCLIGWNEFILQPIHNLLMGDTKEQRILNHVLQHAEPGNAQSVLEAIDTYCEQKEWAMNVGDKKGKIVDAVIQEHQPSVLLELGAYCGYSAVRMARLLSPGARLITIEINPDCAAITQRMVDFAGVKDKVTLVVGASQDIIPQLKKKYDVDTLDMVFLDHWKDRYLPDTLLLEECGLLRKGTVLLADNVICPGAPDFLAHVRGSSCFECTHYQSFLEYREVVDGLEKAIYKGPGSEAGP
Cytochrome P450 2C9 (Homo sapiens), sequence (P11712 whole entry, looked up): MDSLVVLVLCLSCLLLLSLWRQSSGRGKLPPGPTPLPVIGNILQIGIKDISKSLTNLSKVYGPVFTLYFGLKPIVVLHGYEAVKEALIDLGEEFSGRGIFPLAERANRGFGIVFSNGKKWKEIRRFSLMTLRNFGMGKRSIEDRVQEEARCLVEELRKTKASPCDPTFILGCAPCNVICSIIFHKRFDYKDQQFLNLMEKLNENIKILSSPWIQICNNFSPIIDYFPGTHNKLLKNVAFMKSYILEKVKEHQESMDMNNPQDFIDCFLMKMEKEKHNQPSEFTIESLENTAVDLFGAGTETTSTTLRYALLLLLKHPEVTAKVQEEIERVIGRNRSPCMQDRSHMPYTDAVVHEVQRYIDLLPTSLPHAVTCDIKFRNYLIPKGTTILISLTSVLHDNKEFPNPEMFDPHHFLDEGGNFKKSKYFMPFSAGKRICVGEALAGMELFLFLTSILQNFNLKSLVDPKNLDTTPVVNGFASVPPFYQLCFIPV
N-terminal Xaa-Pro-Lys N-methyltransferase 1 (Homo sapiens), sequence (Q9BV86 whole entry, looked up): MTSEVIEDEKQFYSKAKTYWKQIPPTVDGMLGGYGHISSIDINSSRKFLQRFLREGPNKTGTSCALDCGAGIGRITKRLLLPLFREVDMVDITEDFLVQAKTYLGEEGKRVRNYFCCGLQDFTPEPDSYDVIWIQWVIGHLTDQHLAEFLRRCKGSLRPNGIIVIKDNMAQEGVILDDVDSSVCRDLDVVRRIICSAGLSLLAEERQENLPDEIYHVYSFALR
Cytochrome P450 3A4 (Homo sapiens), sequence (P08684 whole entry, looked up): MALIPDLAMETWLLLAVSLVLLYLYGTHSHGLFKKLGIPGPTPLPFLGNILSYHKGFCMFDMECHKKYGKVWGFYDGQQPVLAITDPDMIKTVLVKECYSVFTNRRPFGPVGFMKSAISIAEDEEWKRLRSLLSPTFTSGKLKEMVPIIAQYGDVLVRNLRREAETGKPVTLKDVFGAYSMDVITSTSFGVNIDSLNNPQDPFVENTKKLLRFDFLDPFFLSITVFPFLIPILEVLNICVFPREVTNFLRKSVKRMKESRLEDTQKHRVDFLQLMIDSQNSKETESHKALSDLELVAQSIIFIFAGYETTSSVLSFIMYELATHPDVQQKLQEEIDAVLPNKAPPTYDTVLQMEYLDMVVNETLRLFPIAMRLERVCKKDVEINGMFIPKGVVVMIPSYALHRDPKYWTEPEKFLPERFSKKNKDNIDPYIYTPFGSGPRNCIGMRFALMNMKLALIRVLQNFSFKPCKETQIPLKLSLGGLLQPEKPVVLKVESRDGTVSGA

COc1c(OCCCN2CCOCC2)ccc2c3n(c(=NC(=O)c4cnc(N)nc4)nc12)CCN3
Potency [1]: inactive
Potency [2]: inactive
outcome [3]: inactive
Potency [4]: inactive
Potency [5]: 9.4 nM (active) and 24.1 nM (active)

O=C(O)c1ccc2c(c1)nc(Nc1cccc(Cl)c1)c1ccncc12
Potency [1]: inactive
Potency [2]: inactive
Potency [4]: 12 µM (active)
Potency [6]: 28.2 µM (active)
Potency [5]: 4.59 µM (active) and 2.95 µM (active)
activity [7]: -68.6%
Potency [8]: 27.1 µM (active)

CS(=O)(=O)c1ccc(-c2cnc(N)c(C(=O)Nc3ccccc3)n2)cc1
Potency [1]: inactive
Potency [2]: inactive
Potency [4]: 12 µM (active)
Potency [5]: 2.63 µM (active)
Potency [9]: 2.63 µM (active)

C[C@@H](Oc1cc(-c2cnn(C3CCNCC3)c2)cnc1N)c1c(Cl)ccc(F)c1Cl
Potency [1]: inactive
Potency [2]: 21.3 µM (active) and 13.5 µM (active)
Potency [4]: 1.69 µM (active)
Potency [6]: 39.8 µM (active)
Potency [5]: 1.45 µM (active) and 1.83 µM (active) and 1.48 µM (active)
Potency [9]: 1.15 µM (active) and 1.29 µM (active) and 1.05 µM (active)
activity [7]: -38.2% and -62.1%
Potency [8]: 27.1 µM (active)

CN(C)CC(C)(C)CNc1nn2c(-c3ccccc3)nnc2cc1C1CCC1
Potency [1]: inactive
Potency [2]: 2.13 µM (active)
Potency [4]: 8.49 µM (active)
Potency [5]: inactive

CC(C)c1cnn2c(NCc3ccccc3)cc(N[C@@H](CO)[C@H](O)CO)nc12
Potency [1]: inactive
Potency [2]: inactive
Potency [4]: 3.79 µM (active)
Potency [5]: 515 nM (active) and 186 nM (active)
Potency [9]: 515 nM (active) and 166 nM (active)

COc1ccc(-c2cc3c(C)nc(N)nc3n(C3CCC(OCCO)CC3)c2=O)cn1 (configuration not stated)
Potency [1]: inactive
Potency [2]: inactive
Potency [4]: 5.35 µM (active) and 4.25 µM (active)
Potency [6]: inactive
Potency [5]: 20.5 nM (active) and 41.7 nM (active)
Potency [9]: 20.5 nM (active) and 41.7 nM (active)

CN(C)Cc1c(C(=O)NCCOc2ccc(C(=O)NO)cc2)oc2ccccc12
Potency [1]: inactive
Potency [2]: 1.69 µM (active)
Potency [4]: inactive
Potency [5]: 515 nM (active) and 332 nM (active)

Cn1cc(-c2[nH]c3cc(NC(=O)[C@H](N)C4CCCCC4)cc4c3c2C=NNC4=O)cn1
Potency [1]: inactive
Potency [2]: inactive
Potency [4]: 9.52 µM (active)
Potency [5]: 578 nM (active) and 833 nM (active)
Potency [9]: 728 nM (active) and 742 nM (active)

CC(C)CC(=O)Nc1n[nH]c2c1CN(C(=O)C1CCN(C)CC1)C2(C)C
Potency [1]: inactive
Potency [2]: inactive
Potency [4]: inactive
Potency [5]: 129 nM (active) and 662 nM (active)
Potency [9]: 580 nM (active) and 590 nM (active)

Nc1ccc(S(=O)(=O)Nc2ncccn2)cc1
Potency [1]: inactive
Potency [2]: inactive
outcome [3]: inactive

CC(C)c1noc(N2CCC(COc3ccc(-c4ccc(S(C)(=O)=O)cc4)nc3)CC2)n1
Potency [1]: inactive
Potency [2]: inactive

CCCCc1nc2cc(C=CC(=O)NO)ccc2n1CCN(CC)CC
Potency [1]: inactive
Potency [2]: 12 µM (active)

O=C(O)Cn1nnc(-c2cc(N3CCC(Oc4cc(F)ccc4Br)CC3)no2)n1
Potency [1]: inactive
Potency [2]: inactive
Potency [4]: 13.5 µM (active)
Potency [5]: inactive

COc1ccc2c(c1)CC[C@@H](CN(C)CC(=O)O)[C@H]2c1ccccc1
Potency [1]: inactive
Potency [2]: inactive
Potency [4]: inactive
Potency [5]: inactive
Potency [9]: inactive

COc1cc(Nc2ncc(F)c(Nc3ccc4c(n3)N(COP(=O)(O)O)C(=O)C(C)(C)O4)n2)cc(OC)c1OC
Potency [1]: inactive
Potency [2]: inactive
Potency [4]: 10.7 µM (active)
Potency [5]: 1.29 µM (active) and 5.17 µM (active) and 1.48 µM (active)
Potency [9]: 1.15 µM (active) and 5.17 µM (active) and 1.66 µM (active)

Nc1nccc(Oc2ccc(NC(=O)c3c[nH]cc(-c4ccc(F)cc4)c3=O)cc2F)c1Cl
Potency [1]: inactive
Potency [2]: 3.38 µM (active)
Potency [4]: 8.49 µM (active)
Potency [5]: 11.8 µM (active)
Potency [9]: 10.5 µM (active)
activity [7]: -3.16%
activity change, negative = inhibition [8]: -6.18%

CC(C)(C)c1cnc(CSc2cnc(NC(=O)C3CCNCC3)s2)o1
Potency [1]: inactive
Potency [2]: 25.1 µM (active)
Potency [5]: 0.209 µM (active)
Potency [9]: 0.148 µM (active)

COc1ccc(F)c(F)c1C(=O)c1cnc(NC2CCN(S(C)(=O)=O)CC2)nc1N
Potency [1]: inactive
Potency [2]: inactive
Potency [5]: 325 nM (active) and 662 nM (active)

Cc1[nH]nc2ccc(-c3cncc(OC[C@@H](N)Cc4ccccc4)c3)cc12
Potency [1]: inactive
Potency [2]: 0.674 µM (active)
Potency [5]: 325 nM (active) and 263 nM (active)
Potency [9]: 326 nM (active) and 186 nM (active)

NCC(=O)Nc1ccc(-n2nc(C(F)(F)F)cc2-c2ccc3c(ccc4ccccc43)c2)cc1
Potency [1]: inactive
Potency [2]: 15.1 µM (active)
Potency [5]: 1.15 µM (active) and 1.48 µM (active)
Potency [9]: 4.09 µM (active) and 2.09 µM (active)
